In PubChem BioAssay (NCI):
Several values for one entry are separate records, joined by “and”; a condition that tells them apart may be missing. Equal values may be shown once. This is part of a sample that, as a whole, favours compounds with a hit. Of some 83,000 tested, about 20% had one in any assay.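 Results are percent growth after 48 hours of single-concentration exposure. 100 means growth as in untreated cells, lower positive values show inhibition; negative values down to -100 show cell death.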 Activity calls are given as the source filed them. The calls were made as follows: active = growth percent below 10; inactive = the rest.

Assays:
Test in all cases: NCI-60 one-dose screen, 48 h (100 = growth as untreated, 0 = no growth, -100 = all killed)
HT29 colon = test system: HT29 colon
SNB-75 CNS = test system: SNB-75 CNS
SNB-19 CNS = test system: SNB-19 CNS
U251 CNS = test system: U251 CNS
PC-3 prostate = test system: PC-3 prostate
SK-MEL-5 melanoma = test system: SK-MEL-5 melanoma
UACC-62 melanoma = test system: UACC-62 melanoma
LOX IMVI melanoma = test system: LOX IMVI melanoma
SK-MEL-28 melanoma = test system: SK-MEL-28 melanoma
SK-MEL-2 melanoma = test system: SK-MEL-2 melanoma
EKVX NSCLC = test system: EKVX NSCLC
SN12C renal = test system: SN12C renal
UO-31 renal = test system: UO-31 renal
ACHN renal = conditions: 10 µM unless noted
CAKI-1 renal = conditions: 10 µM unless noted
A498 renal = test system: A498 renal
CCRF-CEM leukemia = conditions: 10 µM unless noted
MOLT-4 leukemia = test system: MOLT-4 leukemia
TK-10 renal = test system: TK-10 renal

Measured: growth

Cc1ccc(-c2nc([P+](c3ccccc3)(c3ccccc3)c3ccccc3)c(Nc3ccccc3)o2)cc1
active: HT29 colon; 10 µM unless noted -2.08% | SNB-75 CNS; 10 µM unless noted -31.6% | SNB-19 CNS; 10 µM unless noted 2.16% | U251 CNS; 10 µM unless noted -16.2% | PC-3 prostate; 10 µM unless noted 4.11% | SK-MEL-5 melanoma; 10 µM unless noted -87.4% | UACC-62 melanoma; 10 µM unless noted -25.8% | LOX IMVI melanoma; 10 µM unless noted -8.29% | SK-MEL-28 melanoma; 10 µM unless noted -42.3% | SK-MEL-2 melanoma; 10 µM unless noted -58.8% | EKVX NSCLC; 10 µM unless noted -2.84% | SN12C renal; 10 µM unless noted 2.84% | UO-31 renal; 10 µM unless noted -23.5% | ACHN renal -11.6% | CAKI-1 renal -27.8% | A498 renal; 10 µM unless noted -37.9% | CCRF-CEM leukemia 0.282% | MOLT-4 leukemia; 10 µM unless noted -9.22%

N#Cc1c(N)nnn1Cc1cc(=O)oc2ccc(O)cc12
inactive: HT29 colon; 10 µM unless noted 102% | SNB-75 CNS; 10 µM unless noted 100% | SNB-19 CNS; 10 µM unless noted 102% | U251 CNS; 10 µM unless noted 103% | PC-3 prostate; 10 µM unless noted 97.3% | SK-MEL-5 melanoma; 10 µM unless noted 97.9% | UACC-62 melanoma; 10 µM unless noted 99.9% | LOX IMVI melanoma; 10 µM unless noted 102% | SK-MEL-28 melanoma; 10 µM unless noted 112% | SK-MEL-2 melanoma; 10 µM unless noted 117% | EKVX NSCLC; 10 µM unless noted 117% | SN12C renal; 10 µM unless noted 106% | UO-31 renal; 10 µM unless noted 90.5% | TK-10 renal; 10 µM unless noted 104% | ACHN renal 106% | CAKI-1 renal 107% | A498 renal; 10 µM unless noted 102% | CCRF-CEM leukemia 93.8% | MOLT-4 leukemia; 10 µM unless noted 109%

CC(=O)/C=C/c1ccc(N(CCO)Cc2ccc(C(C)(C)C)cc2)cc1
active: HT29 colon; 100 µM -81.5% | SNB-75 CNS; 100 µM -92.3% | SNB-19 CNS; 100 µM -89.9% | U251 CNS; 100 µM -100% | PC-3 prostate; 100 µM -90.3% | SK-MEL-5 melanoma; 100 µM -99.5% | UACC-62 melanoma; 100 µM -86.3% | LOX IMVI melanoma; 100 µM -100% | SK-MEL-28 melanoma; 100 µM -90.7% | SK-MEL-2 melanoma; 100 µM -75.2% | EKVX NSCLC; 100 µM -86.5% | SN12C renal; 100 µM -86.4% | UO-31 renal; 100 µM -100% | TK-10 renal; 100 µM -96.7% | A498 renal; 100 µM -98.3% | MOLT-4 leukemia; 100 µM -47.4%
inactive: HT29 colon; 10 µM 59.4% | SNB-75 CNS; 10 µM 76.3% | SNB-19 CNS; 10 µM 102% | U251 CNS; 10 µM 75.9% | PC-3 prostate; 10 µM 66% | SK-MEL-5 melanoma; 10 µM 70% | UACC-62 melanoma; 10 µM 76.5% | LOX IMVI melanoma; 10 µM 62.4% | SK-MEL-28 melanoma; 10 µM 89.1% | SK-MEL-2 melanoma; 10 µM 93.3% | EKVX NSCLC; 10 µM 57.4% | SN12C renal; 10 µM 73% | UO-31 renal; 10 µM 47.2% | TK-10 renal; 10 µM 96.7% | ACHN renal 80.5% | A498 renal; 10 µM 78.6% | MOLT-4 leukemia; 10 µM 54%

CCCCC1=C(Br)C(=O)c2nc(C)ccc2C1=O
inactive: HT29 colon; 10 µM unless noted 107% | SNB-75 CNS; 10 µM unless noted 84.4% | SNB-19 CNS; 10 µM unless noted 92.5% | U251 CNS; 10 µM unless noted 89.6% | PC-3 prostate; 10 µM unless noted 80.3% | SK-MEL-5 melanoma; 10 µM unless noted 92.6% | UACC-62 melanoma; 10 µM unless noted 84.9% | LOX IMVI melanoma; 10 µM unless noted 89.1% | SK-MEL-28 melanoma; 10 µM unless noted 105% | SK-MEL-2 melanoma; 10 µM unless noted 109% | EKVX NSCLC; 10 µM unless noted 92.7% | SN12C renal; 10 µM unless noted 91.6% | UO-31 renal; 10 µM unless noted 70.8% | TK-10 renal; 10 µM unless noted 115% | ACHN renal 57.1% | CAKI-1 renal 85.9% | A498 renal; 10 µM unless noted 93.8% | CCRF-CEM leukemia 30.9% | MOLT-4 leukemia; 10 µM unless noted 21.3%

Cc1ccc(/C=C(\C#N)c2cc3ccccc3[nH]2)cc1
inactive: HT29 colon; 10 µM unless noted 13% | SNB-75 CNS; 10 µM unless noted 54.1% | SNB-19 CNS; 10 µM unless noted 55.4% | U251 CNS; 10 µM unless noted 38% | PC-3 prostate; 10 µM unless noted 71.1% | SK-MEL-5 melanoma; 10 µM unless noted 52% | UACC-62 melanoma; 10 µM unless noted 22.7% | LOX IMVI melanoma; 10 µM unless noted 43.4% | SK-MEL-28 melanoma; 10 µM unless noted 72.1% | SK-MEL-2 melanoma; 10 µM unless noted 48.8% | EKVX NSCLC; 10 µM unless noted 74.7% | SN12C renal; 10 µM unless noted 50.3% | UO-31 renal; 10 µM unless noted 69.8% | TK-10 renal; 10 µM unless noted 82.6% | ACHN renal 85.6% | A498 renal; 10 µM unless noted 57.2% | CCRF-CEM leukemia 46% | MOLT-4 leukemia; 10 µM unless noted 30.6%

CCCCCCCCCCCCCCCC[N+](C)(C)CCN(Cc1ccc(OC)cc1)c1ncccn1
-39.6% (active) and 19% (inactive): UACC-62 melanoma; 10 µM unless noted
9.57% (active) and 80.3% (inactive): UO-31 renal; 10 µM unless noted
-48.7% (active) and 41.9% (inactive): SNB-19 CNS; 10 µM unless noted
-53.1% (active) and 23.7% (inactive): CCRF-CEM leukemia
-78% (active) and 15.4% (inactive): PC-3 prostate; 10 µM unless noted
inactive: SNB-75 CNS; 10 µM unless noted 51.9% and 13% | SK-MEL-2 melanoma; 10 µM unless noted 59.8% | ACHN renal 45.7% and 67% | CAKI-1 renal 44.1%
8.82% (active) and 39.8% (inactive): SK-MEL-5 melanoma; 10 µM unless noted
-76.8% (active) and 23.8% (inactive): LOX IMVI melanoma; 10 µM unless noted
-52% (active) and 23.9% (inactive): MOLT-4 leukemia; 10 µM unless noted
-82.5% (active) and 29.2% (inactive): U251 CNS; 10 µM unless noted
active: EKVX NSCLC; 10 µM unless noted -84.6% | A498 renal; 10 µM unless noted -70.4%
-90.3% (active) and 71.7% (inactive): TK-10 renal; 10 µM unless noted
-57.9% (active) and 34% (inactive): SN12C renal; 10 µM unless noted
-100% (active) and 18.2% (inactive): HT29 colon; 10 µM unless noted

C=C1C(=O)O[C@H]2[C@H]1CC/C(CNS(=O)(=O)c1ccc3ccccc3c1)=C\CC[C@@]1(C)O[C@@H]21
active: HT29 colon; 10 µM unless noted -78.2% | UACC-62 melanoma; 10 µM unless noted -12% | LOX IMVI melanoma; 10 µM unless noted -84.8% | SK-MEL-28 melanoma; 10 µM unless noted -8.36% | UO-31 renal; 10 µM unless noted -88% | ACHN renal -39.3% | CCRF-CEM leukemia -18.1% | MOLT-4 leukemia; 10 µM unless noted -27.6%
inactive: SNB-75 CNS; 10 µM unless noted 38.2% | SNB-19 CNS; 10 µM unless noted 71.9% | U251 CNS; 10 µM unless noted 48.9% | PC-3 prostate; 10 µM unless noted 53.6% | SK-MEL-5 melanoma; 10 µM unless noted 31.8% | SK-MEL-2 melanoma; 10 µM unless noted 43.7% | EKVX NSCLC; 10 µM unless noted 66.6% | SN12C renal; 10 µM unless noted 29.1% | CAKI-1 renal 15.3% | A498 renal; 10 µM unless noted 58.2%

C=CCOc1ccc(/C=C2\SC(=S)N(CCc3ccc(O)cc3)C2=O)cc1
inactive: HT29 colon; 10 µM unless noted 88.4% | SNB-75 CNS; 10 µM unless noted 82% | SNB-19 CNS; 10 µM unless noted 93.3% | U251 CNS; 10 µM unless noted 86% | PC-3 prostate; 10 µM unless noted 90.4% | SK-MEL-5 melanoma; 10 µM unless noted 94.4% | UACC-62 melanoma; 10 µM unless noted 73.8% | SK-MEL-28 melanoma; 10 µM unless noted 110% | SK-MEL-2 melanoma; 10 µM unless noted 106% | EKVX NSCLC; 10 µM unless noted 91.4% | SN12C renal; 10 µM unless noted 84.4% | UO-31 renal; 10 µM unless noted 61.3% | TK-10 renal; 10 µM unless noted 106% | ACHN renal 94% | CAKI-1 renal 71.2% | A498 renal; 10 µM unless noted 65.6% | MOLT-4 leukemia; 10 µM unless noted 40.4%
active: LOX IMVI melanoma; 10 µM unless noted -71.2% | CCRF-CEM leukemia 5.72%

CCCCSc1ccc2nc(-c3ccc(OCCCN=C(N)N)cc3)cn2c1
inactive: HT29 colon; 10 µM unless noted 53% | SNB-75 CNS; 10 µM unless noted 22.5% | SNB-19 CNS; 10 µM unless noted 24.5% | U251 CNS; 10 µM unless noted 13.1% | PC-3 prostate; 10 µM unless noted 54% | SK-MEL-5 melanoma; 10 µM unless noted 52.8% | UACC-62 melanoma; 10 µM unless noted 52% | LOX IMVI melanoma; 10 µM unless noted 61.3% | SK-MEL-28 melanoma; 10 µM unless noted 38.3% | SK-MEL-2 melanoma; 10 µM unless noted 48.4% | EKVX NSCLC; 10 µM unless noted 95.6% | SN12C renal; 10 µM unless noted 88.3% | UO-31 renal; 10 µM unless noted 76.6% | TK-10 renal; 10 µM unless noted 110% | ACHN renal 89.2% | CAKI-1 renal 62.3% | A498 renal; 10 µM unless noted 89.4% | CCRF-CEM leukemia 53.4% | MOLT-4 leukemia; 10 µM unless noted 53.1%

Cn1cc(-c2csc(-c3c[nH]c4ccc(F)cc34)n2)c2cnccc21
active: HT29 colon; 10 µM unless noted -52.6% | SNB-75 CNS; 10 µM unless noted -89.1% | U251 CNS; 10 µM unless noted -74.6% | SK-MEL-5 melanoma; 10 µM unless noted -97% | UACC-62 melanoma; 10 µM unless noted -78.5% | LOX IMVI melanoma; 10 µM unless noted -90.4% | SK-MEL-28 melanoma; 10 µM unless noted -95.9% | SK-MEL-2 melanoma; 10 µM unless noted -66.4% | EKVX NSCLC; 10 µM unless noted -28.4% | SN12C renal; 10 µM unless noted -48.5% | UO-31 renal; 10 µM unless noted -75.3% | TK-10 renal; 10 µM unless noted -28% | ACHN renal -54% | CAKI-1 renal -57.8% | CCRF-CEM leukemia -32.3% | MOLT-4 leukemia; 10 µM unless noted -34.7%
inactive: SNB-19 CNS; 10 µM unless noted 14.3% | PC-3 prostate; 10 µM unless noted 20.5% | A498 renal; 10 µM unless noted 74.8%
